Compound activity (PubChem)
This is a sample that favours compounds with a hit; in the whole collection about 5.2% have one here.
Vif inh = blocks HIV Vif function; HEK293T cells, Vif self-association by quenched fluorescence, imaging, 24 h; inhibition, % at 7.49 µM; actives 0.35% (n = 340,000); AID 602346; in the data active = inhibition above about 50%, passing the limit was not always enough
SKN-1 inh = blocks SKN-1 activity in C. elegans | actives 0.49% (n = 360,000) | C. elegans VP596 Pgst-4::GFP/RFP ratio, acrylamide-induced, 24 h | inhibition, % at 21.8 µM;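 active = interference check ratio from 0.5 to 1.5 plus GFP to RFP signal ratio inhibition reaching or exceeding a fixed threshold, cut at about 30% in these data, passing the limit was not always enough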
NadD inh = NadD (S. aureus) enzyme inhibition | purified NadD enzyme, colorimetric absorbance read-out | inhibition, % at 20 µM | actives 0.78% (n = 360,000) | AID 602399; in the data active = inhibition above about 26%
GRIN3A LBD mod = modulates the human NR3A ligand-binding domain; NR3A LBD differential scanning fluorimetry, Tm shift; 0% = protein alone, 100% = glycine-bound protein; Tm shift relative to glycine control, % at 25 µM; AID 1259313; actives 2.5% (n = 340,000);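 active = melting temperature shift of at least 10% of the positive control shift, at one fixed dose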
esBAF inh = SWI/SNF esBAF complex inhibition; actives 2% (n = 350,000); AID 602393; reporter increase, % at 12.5 µM; mouse ES cells, Bmi1-luciferase knock-in reporter, 24 h; 100% = twice the neutral-well signal; in the data active = activation above about 40%;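 note: 0% = median of the plate's neutral control wells and 100% = double that signal; a rise in the Bmi1 reporter signal indicates esBAF inhibition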
SMARCA2 act = increases SMARCA2 function in MMTV reporter cells | activation, % at 9.1 µM | AID 652017 | actives 1% (n = 370,000) | MG213 cells, MMTV-luciferase reporter, dexamethasone, overnight; in the data active = activation above about 7.8%;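 note: 0% = vehicle wells and 100% = reference activator wells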
* = called active by the depositor; / = no result shown.

SMILES	Vif inh	SKN-1 inh	NadD inh	GRIN3A LBD mod	esBAF inh	SMARCA2 act
COc1ccc(NC(=O)COC(=O)Cc2c[nH]c3ccccc23)cc1Cl	54.8*	-11.6	-7.7	19.8*	-7.2	0.3
C[C@@H]1CN([C@@H](C)CO)C(=O)c2cc(NC(=O)CCCN(C)C)ccc2O[C@H]1CN(C)S(=O)(=O)c1ccc(F)cc1	/	/	/	/	-2.7	/
CN(C)CCNC(=O)C(=O)C1C(=O)Nc2ccccc21 (centres undefined)	/	/	/	/	/	0.3
C[C@H](CO)N1C[C@H](C)[C@@H](CN(C)S(C)(=O)=O)Oc2ncc(C#CC3CCCCC3)cc2C1=O	/	/	/	/	7.5	/
COc1ccc(NC(=S)c2ccccc2)cc1	4.3	7.3	-7.7	-2.6	61.3*	2.7
Cc1nc(-c2cccc(NC(=O)c3ccco3)c2)cs1	-9.4	35.6*	-4.5	-9.2	15.1	0.1
Nc1c(C(=O)N/N=C/c2ccccc2)cnn1-c1ccccc1	3.8	-9.3	-12.2	14.8*	48.5*	5.7
COC(=O)c1ccc2nc(-c3ccc(C)cc3)c(Cc3cccc(F)c3)n2c1	/	40.6*	8.1	/	/	7.9*
O=C(Cc1ccccc1)Nc1nc(=O)c2ccccc2s1	-0.1	10.6	-1.7	-1.9	/	1.6
COc1ccc(-c2ccc3c(=O)cc(-c4ccsc4)oc3c2)cn1	-5.0	47.3*	-2.7	1.1	6.9	1.5
CCN(CC(O)Cn1c2ccccc2c2ccccc21)S(=O)(=O)c1ccc(C)cc1 (centres undefined)	-14.5	16.0	-4.8	2.6	/	-2.1
Cc1cnn(-c2cc(Oc3ccccc3)ncn2)c1	/	7.5	-1.5	3.3	64.6*	5.5
CN(C)/C=C/C(=O)c1cnc(-c2ccccc2)s1	26.8	7.9	0.5	0.2	56.4*	-1.2
COc1ccc(-c2csc(NC(=S)NC(=O)c3ccco3)n2)cc1Br	-3.6	10.0	17.5	-2.8	5.8	-0.3
Cc1ccc2nc(NCCc3ccc(Cl)cc3)c3nncn3c2c1	5.0	1.3	-12.3	-1.1	-3.7	0.2
O=C(Nc1ccc(Cl)cc1)Nc1ccc2c(c1)N1CCN=C1S2	1.3	28.5	14.8	13.6*	20.0	-2.8
O=C(N/N=C/c1cccc(F)c1)c1csc2c1CCCC2	/	-3.9	-0.8	-4.7	50.4*	5.3
O=C(NC1CCC(O)CC1)c1ccc(-c2ccc(Cl)cc2)o1 (centres undefined)	/	1.7	-0.8	2.4	63.7*	2.8
C[C@H]1CN([C@@H](C)CO)C(=O)CCCn2nncc2CO[C@H]1CN(C)Cc1ccc(Cl)c(Cl)c1	/	/	/	/	12.2	/
COC(=O)c1ccc(Cn2nc(C)cc2C)cc1	5.0	-30.8	0.6	1.4	28.4	-2.2
CO[C@H]1CN(C)C(=O)c2ccc(NC(=O)C3CC3)cc2OC[C@H](C)N(Cc2cc(F)ccc2F)C[C@@H]1C	/	/	/	/	30.9	/
COC(=O)c1nc(-c2ccccc2)oc1N(C)C	-12.7	32.0*	-4.3	-0.8	-2.5	-1.0
Cc1ccc2[nH]cc(C(=O)CCl)c2c1	-4.9	-4.8	-4.3	38.0*	/	-2.3
O=C(O)c1ccc(/C=N/Nc2ccc(C(F)(F)F)cn2)cc1	1.3	-3.7	4.5	0.2	/	5.3
CCO/C=C1/C(=O)N(CC)c2ccccc21	-1.5	-12.7	-3.3	-0.7	9.0	1.3
SMILES	Vif inh	SKN-1 inh	NadD inh	GRIN3A LBD mod	esBAF inh	SMARCA2 act
COc1ccccc1NC(=O)CSc1c2c(nc3ccccc13)CCC2	0.5	5.8	-1.5	-10.9	/	-2.3
CCOc1ccccc1C(=O)N/N=C/c1c[nH]c2ccccc12	-8.3	5.2	-0.4	4.0	-7.0	-3.3
CCCNC(=O)Nc1ccc2c(c1)OC[C@H](C)N(C(=O)C1CCC1)C[C@@H](C)[C@H](OC)CN(C)C2=O	/	/	/	/	0.6	/
CN(C)c1ccc(C=C2SC(=S)NC2=O)cc1	/	39.9*	8.1	2.0	53.8*	0.6
O=C(C[C@@H]1CC[C@H](NC(=O)c2cccnc2)[C@@H](CO)O1)NCc1ccc(Cl)c(Cl)c1	/	/	/	/	-1.8	/
c1ccc2c(c1)[nH]c1c3ccccc3sc21	-2.8	0.6	-2.0	23.6*	39.8	-3.0
Cc1ccccc1S(=O)(=O)Nc1ccc2c(c1)C(=O)N(C)[C@@H]1CC[C@H](CC(=O)O)O[C@@H]1CO2	/	/	/	/	-0.6	/
